Inconclusive results are not listed. Calls of active or inactive are those of the source. Calls follow the shape of the dose curve; as a rule, active = well fitted antagonist curve with a large enough effect in the main read-out, with a control signal flat; inconclusive = small, poorly fitted or top-dose-only effect; inactive = no such curve, though single readings can be large or run the other way.
biological target: Neuropeptide S receptor (Homo sapiens) (UniProt Q6W5P4); assay: Confirmation Concentration-Response Assay for Antagonists of the Neuropeptide S Receptor: Calcium Signal Transduction; conditions: CHO-NPSR cells, NPS-induced calcium flux, FDSS; series mostly up to 19.3 µM
Description: NIH Chemical Genomics Center [NCGC] NIH Molecular Libraries Probe Production centers Network [MLPCN] MLPCN Grant: X01-DA026210-01 Assay Submitter (PI): Heilig, Markus Alexander NCGC Assay Overview: Neuropeptide S receptor (NPSR), previously known as GPR154, is a recently de-orphanized G protein coupled receptor. Its endogenous ligand is the 20 amino acids peptide Neuropeptide S (NPS). […] NPS and its receptor are found in various tissues. Specifically they are highly expressed in brain areas that have been implicated in modulation of arousal, stress and anxiety. Central administration of NPS in mice produces an unusual profile of activity by inducing wakefulness and arousal, while at the same time suppressing anxiety. Therefore, NPSR may represent a novel drug target for the treatment of sleep and anxiety disorders. To identify NPSR antagonists, we developed a cell-based assay with transfected NPS receptor. NPS can stimulate the production of cAMP as well as release intracellular calcium in Chinese hamster ovary cells stably expressing NPS receptor. This change in intracellular calcium can be detected using a calcium indicator dye on a calcium imaging plate reader system (FDSS).
NCGC Assay Protocol Summary: A Chinese hamster ovary (CHO) cell line stably expressing the NPS receptor (CHO-NPSR) was obtained from Dr. Heilig lab at NIAAA and maintained in F-12 Kaighn's media (Invitrogen, Carlsbad, CA, 21127) supplemented with 10 % FBS, 100 units/ml penicillin, 100 ug/ml streptomycin and 250 ug/ml geneticin at 37C, 5% CO2 in a humidified atmosphere. Before the assay, aliquots of cells were frozen and stored at -135C. The assay was performed on a FDSS-7000 kinetic plate reader in 1536-well format. For both agonist (1-220s) and antagonist (221-400s) phases, the maximums of kinetic fluorescence responses were converted separately into text files using the instrument's software data export utility. Data for agonist response were normalized to the controls for basal activity (DMSO only) and 100% activation (NPS). […] AC50 values were determined from concentration-response data modeled with the standard Hill equation. NPS 1536-well FDSS assay protocol: (1) Frozen CHO-NPSR cells were thaw, washed once with fresh media and resuspended in F-12 Kaighn's media supplemented with 10 % FBS, 100 units/ml penicillin and 100 ug/ml streptomycin. Cells were plated at 3 ul/well (1200 cells) to black, clear-bottom, tissue-culture treated 1536-well plates, and then cultured at 37C, 5 % CO2 for 16 to 30 hours. (2) Add 3 ul of calcium dye (from High Performance PBX Calcium Assay Kit, BD Biosciences). The calcium dye was prepared according to the manufactory's instruction. (3) Incubation at 37C, 5 % CO2 for 60 to 120 min. (4) Load plates to FDSS-7000. The following steps were performed on FDSS-7000. (5) Record fluorescent background (Ex 480 nm, Em 520-560 nm) for 10 s. (6) Add 23 nl/well of compound in DMSO solution. The final titration for each compound was between 0.6 nM and 46 uM. Record agonist response for 210 s. (7) Add 2 ul of stimulation reagent (1X HBSS buffer, 0.1% BSA, 60 nM NPS). Record antagonist response for 140 s. Keywords: MLSMR, MLPCN, NIH Roadmap, qHTS, NCGC, NPS, Neuropeptide S Antagonists

Neuropeptide S receptor (Homo sapiens), sequence (Q6W5P4 whole entry, looked up): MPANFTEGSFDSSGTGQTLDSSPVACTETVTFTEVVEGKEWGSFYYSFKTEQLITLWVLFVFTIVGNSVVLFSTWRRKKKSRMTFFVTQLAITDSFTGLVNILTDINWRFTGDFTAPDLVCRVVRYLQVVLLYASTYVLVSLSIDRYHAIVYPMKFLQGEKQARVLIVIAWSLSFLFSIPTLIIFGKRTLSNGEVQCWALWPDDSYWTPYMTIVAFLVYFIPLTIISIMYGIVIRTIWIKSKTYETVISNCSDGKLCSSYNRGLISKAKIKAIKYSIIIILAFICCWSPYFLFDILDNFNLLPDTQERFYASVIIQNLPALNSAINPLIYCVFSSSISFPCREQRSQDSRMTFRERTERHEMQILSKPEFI

| SMILES | Potency |
| --- | --- |
| CC(=O)Nc1cc([As](=O)(O)O)ccc1O | inactive |
| CNc1ccc2oc(C[C@H]3O[C@@]4(CC[C@H]3C)O[C@H]([C@H](C)C(=O)c3ccc[nH]3)[C@H](C)C[C@H]4C)nc2c1C(=O)O | 15.8 nM (active) |
| C=CCN1C(=O)/C(=C/c2cccs2)C(=O)NC1=S | 11200 nM (active) |
| C=C(C=O)C[C@@H]1C[C@H](O)C2OC3C[C@]4(C)OC5/C=C\CC6OC7C(CC=CCC6OC5CCCC4OC3CC2O1)OC1CC2OC3CC(=O)OC3C[C@@H](C)C[C@@]2(C)OC1C[C@@H]7C (stereo not given in full) | 501 nM (active) |
| Cc1c(P(=S)(c2ccccc2)c2ccccc2)[n+]2ccccc2n1C | 200 nM (active) |
| Cc1cccc(N2C(=O)NC(=O)/C(=C\c3cnn(-c4ccccc4)c3)C2=O)c1 | 10000 nM (active) |
| CCOC(=O)c1c(-n2c(C)cc(C=C3C(=O)NC(=S)NC3=O)c2C)sc2c1CCCC2 | 2000 nM (active) |
| C[C@H]1CCCC(=O)CCCCCc2cc(O)cc(O)c2C(=O)O1 | inactive |
| C=C1C(=O)O[C@@H]2C[C@@H](C)[C@@H]3C=CC(=O)[C@@]3(C)[C@@H](OC(=O)CC(=O)O[C@H]3[C@@H]4C(=C)C(=O)O[C@@H]4C[C@@H](C)[C@@H]4C=CC(=O)[C@]43C)[C@H]12 | 89.1 nM (active) |
| Cc1cc(C=C2C(=O)NC(=S)NC2=O)c(C)n1-c1ccc2c(c1)OCO2 | 12600 nM (active) |
